# Reference: PubChem BioAssay (NCATS)
# Values joined by “and” are separate entries in the source; they are usually repeats but may differ in a detail not shown here. Equal values may be shown once. Unmarked numbers belong to inactive results. Inconclusive results are not listed. The list shows a part of the results. Where a call stands in place of a potency, no number is given. Active and inactive are the calls of the source. Unless noted, the call rests on the fitted dose curve; in most records, active means well fitted curve in the direction sought with a large enough effect; inconclusive means small, poorly fitted or top-dose-only effect, or another doubt; inactive means no such curve, though single readings can be large; an effect the other way counts as inactive or inconclusive.
# Legend:
# [1] = target: Cytochrome P450 3A4 (Homo sapiens) (UniProt P08684); assay: qHTS Assay for Activators of Cytochrome P450 3A4 (AID 885); further: nearly all actives have a fitted effect of over 65% in size
# In short: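 Activators are scored by enhanced luminescence from CYP3A4 conversion of luciferin-PPXE (25uM, equal to KM) to luciferin, after 60 min at RT with an NADPH-regenerating system.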
# [2] = qHTS assay to identify small molecules that stimulate interleukin-8 (IL-8) secretion (AID 651758; active means well fitted activation curve with a large enough effect in the signal ratio; the % refers to the signal ratio; further: potency means the concentration at half of the fitted maximal effect)
# In short: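 Compounds are added to THP-1 cells (2000 per well) and left 16 hrs at 37 C. A labeled anti-IL-8 antibody pair is then added, and IL-8 secretion is measured by time-resolved FRET after 1-3 hrs at room temperature.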
# [3] = target: DNA dC->dU-editing enzyme APOBEC-3G (Homo sapiens) (UniProt Q9HC16); assay: qHTS for inhibitors of Vif-A3G interactions: Validation (AID 588379)
# In short: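 Yellow fluorescence (Ex 488, Em 500-530) of Vif-coexpressing HeLa A3G-eYFP cells, scanned by Acumen cytometer, reports blocked A3G degradation. Cells plated at 700/well overnight at 37 deg C before compound addition, then a further overnight compound incubation at 37 deg C.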
# [4] = target: ATP-dependent 6-phosphofructokinase (Trypanosoma brucei brucei) (UniProt O15648); assay: qHTS Assay to Find Inhibitors of T. brucei phosphofructokinase: hit validation (AID 492961);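 further: luminescence reports ADP formed as PFK phosphorylates fructose-6-phosphate with ATP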
# In short: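 Inhibition of parasite PFK is measured as reduced ADP formation, quantified via luciferase after ATP depletion. Assay used 0.1 mM ATP, 0.5 mM F6P, 1.25 nM enzyme, 45 min incubation.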
# CP185 = assay: qHTS profiling for inhibitors of Plasmodium falciparum proliferation (AID 504749); further: nearly all actives have a fitted effect of over 60% in size; conditions: P. falciparum in erythrocytes, SYBR Green DNA, 72 h; series mostly up to 28.7 µM
# In short: (§1)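 Each compound contacts P. falciparum-infected red blood cells for 72 h at 37 C; lysis buffer (Tris, EDTA, saponin, Triton X, SYBR Green I) is added and fluorescence measured next morning; values normalized to controls.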
# CP191 = assay: as above; conditions: P. falciparum in erythrocytes, SYBR Green DNA, 72 h; series mostly up to 28.7 µM
# In short: as §1
# CP192 = assay: as above; conditions: P. falciparum in erythrocytes, SYBR Green DNA, 72 h; series mostly up to 28.7 µM
# In short: as §1
# CP194 = assay: as above; conditions: P. falciparum in erythrocytes, SYBR Green DNA, 72 h; series mostly up to 28.7 µM
# In short: as §1
# CP201 = assay: as above; conditions: P. falciparum in erythrocytes, SYBR Green DNA, 72 h; series mostly up to 28.7 µM
# In short: as §1
# CP203 = assay: as above; conditions: P. falciparum in erythrocytes, SYBR Green DNA, 72 h; series mostly up to 28.7 µM
# In short: as §1
# DFO2036 = assay: as above; conditions: P. falciparum in erythrocytes, SYBR Green DNA, 72 h; series mostly up to 28.7 µM
# In short: as §1
# P94_40 = assay: as above; conditions: P. falciparum in erythrocytes, SYBR Green DNA, 72 h; series mostly up to 28.7 µM
# In short: as §1
# PC49 = assay: as above; conditions: P. falciparum in erythrocytes, SYBR Green DNA, 72 h; series mostly up to 28.7 µM
# In short: as §1
# TAB113 = assay: as above; conditions: P. falciparum in erythrocytes, SYBR Green DNA, 72 h; series mostly up to 28.7 µM
# In short: as §1
# [5] = target: Androgen receptor (Homo sapiens) (UniProt P10275); assay: qHTS assay for small molecule agonists of androgen receptor signaling (AID 588515; active means well fitted curve in the direction sought with a large enough effect in the signal ratio, with a control signal flat; the % refers to the signal ratio); conditions: AR-UAS-bla HEK293, beta-lactamase ratio, agonist 16 h; stronger effect = higher value
# In short: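 Stimulation of an AR-responsive β-lactamase reporter in GripTite HEK293 cells was measured after 16 h compound exposure at 37 °C, via CCF4 fluorescence after 2 h RT. EC50 from Hill fits, normalized to R1881 at 30 nM.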
# [6] = target: Androgen receptor (Homo sapiens) (UniProt P10275); assay: qHTS assay for small molecule antagonists of androgen receptor signaling (AID 588516; active means well fitted curve in the direction sought with a large enough effect in the signal ratio, with a control signal flat, not every such curve was filed as active; the % refers to the signal ratio)
# In short: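 Antagonist mode: inhibition of R1881-stimulated (10 nM final) bla reporter in GeneBLAzer AR HEK 293 cells, 16 h at 37C, compounds titrated. IC50 and efficacy from Hill-equation fits of 405/460–530 nm FRET ratios.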
# [7] = Counterscreen for APE1 Inhibitors: Fluorescent Dye Displacement Assay (AID 2564);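 further: loss of thiazole orange fluorescence as the dye is displaced from duplex DNA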
# In short: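 Endpoint fluorescence read at 480 nm excitation / 540 nm emission; DNA-binding compounds lower signal by displacing 250 nM Thiazole Orange from 50 nM dsDNA containing a tetrahydrofuran abasic site, Tris-HCl pH7.5 buffer with NaCl and MgCl2.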
# [8] = target: Endonuclease 4 (Escherichia coli (strain K12)) (UniProt P0A6C1); assay: Counterscreen for APE1 Inhibitors: qHTS Assay for Inhibitors of Endonuclease IV (AID 2565)
# In short: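 Conditions: 2 nM enzyme, 50 nM TAMRA/BHQ-2 substrate, pH 7.5 Tris buffer with 2 mM MgCl2, RT. Compound preincubation 15 min; readout three fluorescence reads 60 s apart, third-minus-first.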
# [9] = target: DNA repair nuclease/redox regulator APEX1 (Homo sapiens) (UniProt P27695); assay: Confirmation qHTS Assay for Inhibitors of the Human Apurinic/apyrimidinic Endonuclease 1 (APE1) (AID 2572); further: nearly all actives have a fitted effect of over 30% in size; further: potency means the concentration at half of the fitted maximal effect
# In short: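 Cleavage of a tetrahydrofuran abasic site in a 50 nM (final) TAMRA/BHQ-2 duplex was tracked by rising fluorescence, measured in kinetic mode; reaction progress computed from the first-to-third read difference.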
# [10] = target: DNA repair nuclease/redox regulator APEX1 (Homo sapiens) (UniProt P27695); assay: qHTS FP-Based Assay for Inhibitors of the Human Apurinic/apyrimidinic Endonuclease 1 (APE1) (AID 2573); further: potency means the concentration at half of the fitted maximal effect
# DNA repair nuclease/redox regulator APEX1 (Homo sapiens), sequence (P27695 whole entry, looked up): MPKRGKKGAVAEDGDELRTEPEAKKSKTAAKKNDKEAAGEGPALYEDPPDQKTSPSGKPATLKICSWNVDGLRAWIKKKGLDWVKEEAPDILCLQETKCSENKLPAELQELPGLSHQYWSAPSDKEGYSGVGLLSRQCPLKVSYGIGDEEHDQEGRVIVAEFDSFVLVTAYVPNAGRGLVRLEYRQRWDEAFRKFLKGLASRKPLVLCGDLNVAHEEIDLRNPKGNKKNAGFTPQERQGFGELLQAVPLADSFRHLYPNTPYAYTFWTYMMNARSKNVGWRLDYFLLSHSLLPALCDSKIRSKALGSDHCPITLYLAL
# Androgen receptor (Homo sapiens), sequence (P10275 whole entry, looked up): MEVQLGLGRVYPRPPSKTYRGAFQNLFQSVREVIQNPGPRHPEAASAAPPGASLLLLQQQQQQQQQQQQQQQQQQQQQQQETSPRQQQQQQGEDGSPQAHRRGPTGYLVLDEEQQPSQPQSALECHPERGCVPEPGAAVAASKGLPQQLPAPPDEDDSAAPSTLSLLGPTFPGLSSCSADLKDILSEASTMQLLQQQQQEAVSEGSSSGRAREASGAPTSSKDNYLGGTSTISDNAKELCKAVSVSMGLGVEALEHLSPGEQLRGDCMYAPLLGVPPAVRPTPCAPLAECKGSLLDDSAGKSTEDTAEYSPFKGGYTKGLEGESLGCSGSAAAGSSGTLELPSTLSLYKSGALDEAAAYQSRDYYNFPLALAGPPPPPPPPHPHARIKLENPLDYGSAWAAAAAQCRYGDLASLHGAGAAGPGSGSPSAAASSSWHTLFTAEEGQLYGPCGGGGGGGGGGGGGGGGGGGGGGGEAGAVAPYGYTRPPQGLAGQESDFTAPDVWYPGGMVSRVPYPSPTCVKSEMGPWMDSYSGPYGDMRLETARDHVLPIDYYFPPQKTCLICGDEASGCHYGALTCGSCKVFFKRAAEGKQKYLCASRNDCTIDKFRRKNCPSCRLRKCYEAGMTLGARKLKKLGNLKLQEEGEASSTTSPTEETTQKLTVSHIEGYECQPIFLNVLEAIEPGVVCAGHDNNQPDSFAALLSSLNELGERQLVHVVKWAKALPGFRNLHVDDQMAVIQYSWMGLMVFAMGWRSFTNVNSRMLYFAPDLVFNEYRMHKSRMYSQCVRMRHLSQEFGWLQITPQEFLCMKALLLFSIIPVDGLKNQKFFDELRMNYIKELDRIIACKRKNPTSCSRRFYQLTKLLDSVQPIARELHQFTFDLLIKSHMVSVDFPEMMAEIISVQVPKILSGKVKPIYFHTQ
# Cytochrome P450 3A4 (Homo sapiens), sequence (P08684 whole entry, looked up): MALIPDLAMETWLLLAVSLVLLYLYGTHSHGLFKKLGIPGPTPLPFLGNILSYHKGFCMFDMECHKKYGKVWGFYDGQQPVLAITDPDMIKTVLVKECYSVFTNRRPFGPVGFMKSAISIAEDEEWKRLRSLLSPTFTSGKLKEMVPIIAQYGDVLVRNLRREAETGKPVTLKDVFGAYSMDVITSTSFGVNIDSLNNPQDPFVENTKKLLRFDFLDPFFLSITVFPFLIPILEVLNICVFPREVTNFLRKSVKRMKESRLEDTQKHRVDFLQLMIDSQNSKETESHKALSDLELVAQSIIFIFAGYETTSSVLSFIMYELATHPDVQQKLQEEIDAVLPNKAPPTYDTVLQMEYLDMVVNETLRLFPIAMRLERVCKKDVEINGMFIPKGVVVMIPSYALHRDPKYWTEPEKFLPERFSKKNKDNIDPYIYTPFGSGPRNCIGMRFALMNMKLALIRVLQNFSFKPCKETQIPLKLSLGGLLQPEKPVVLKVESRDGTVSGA
# DNA dC->dU-editing enzyme APOBEC-3G (Homo sapiens), sequence (Q9HC16 whole entry, looked up): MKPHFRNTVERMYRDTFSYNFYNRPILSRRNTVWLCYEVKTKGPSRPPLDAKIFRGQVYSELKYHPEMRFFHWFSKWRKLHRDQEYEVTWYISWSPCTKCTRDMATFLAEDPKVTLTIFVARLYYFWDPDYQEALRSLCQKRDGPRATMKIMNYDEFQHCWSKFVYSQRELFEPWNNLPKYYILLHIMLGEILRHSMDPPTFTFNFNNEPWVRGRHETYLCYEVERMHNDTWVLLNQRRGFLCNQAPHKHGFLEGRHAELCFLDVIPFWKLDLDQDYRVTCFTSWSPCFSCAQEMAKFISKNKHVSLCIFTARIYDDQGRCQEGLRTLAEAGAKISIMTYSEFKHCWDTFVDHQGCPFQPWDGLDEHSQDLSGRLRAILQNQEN
# ATP-dependent 6-phosphofructokinase (Trypanosoma brucei brucei), sequence (O15648 whole entry, looked up): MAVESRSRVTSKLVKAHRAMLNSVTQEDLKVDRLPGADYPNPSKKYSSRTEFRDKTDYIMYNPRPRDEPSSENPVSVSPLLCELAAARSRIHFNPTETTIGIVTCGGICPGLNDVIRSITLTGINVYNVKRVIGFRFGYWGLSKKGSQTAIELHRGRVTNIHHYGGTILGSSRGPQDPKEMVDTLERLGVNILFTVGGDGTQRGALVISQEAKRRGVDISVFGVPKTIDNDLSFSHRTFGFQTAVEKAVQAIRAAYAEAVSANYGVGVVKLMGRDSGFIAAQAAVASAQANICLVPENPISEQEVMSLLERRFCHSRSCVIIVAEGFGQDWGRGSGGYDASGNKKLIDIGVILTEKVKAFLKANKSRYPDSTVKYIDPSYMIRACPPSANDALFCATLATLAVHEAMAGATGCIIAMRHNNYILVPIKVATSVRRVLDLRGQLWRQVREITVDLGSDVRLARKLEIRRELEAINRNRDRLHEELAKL
smiles,measurement,setting,value
c1cc2c3c(c1)ccc1cccc(c13)C2,Potency,[1],inactive
same,Potency,[2],inactive
Oc1cc2c(cc1O)[C@H]1c3ccc(O)c(O)c3OC[C@@]1(O)C2,Potency,[1],inactive
same,outcome,[3],inactive
CC(C)(C)C(=O)C1C(=O)c2ccccc2C1=O,Potency,[2],inactive
CC(=O)Nc1cccc(C)c1,Potency,[2],inactive
CCCCCCCC/C=C\CCCCCCCC(=O)N(CCO)CCO,Potency,[1],inactive
Cc1c(C(=O)O)c(O)cc2c1C(=O)c1c(O)c([C@H]3O[C@H](CO)[C@@H](O)[C@H](O)[C@H]3O)c(O)c(O)c1C2=O,Potency,[1],inactive
same,outcome,[4],inactive
same,outcome,[3],inactive
same,Potency,CP185,inactive
same,Potency,CP191,inactive
same,Potency,CP192,inactive
same,Potency,CP194,inactive
same,Potency,CP201,inactive
same,Potency,CP203,inactive
same,Potency,DFO2036,inactive
same,Potency,P94_40,inactive
same,Potency,PC49,inactive
same,Potency,TAB113,inactive
O=C(Cl)c1ccc([N+](=O)[O-])cc1,activation,[5],25.7%
same,outcome,[6],inactive
same,Potency,[2],inactive
O=[N+]([O-])c1cc(N(CCO)CCO)ccc1NCCO,activation,[5],15% and 1.64%
same,outcome,[6],inactive
CCN(CC)c1ccc(N)cc1,Potency,[1],inactive
same,Potency,[2],37.6 µM (active)
Cc1cc2nc(N)sc2cc1C,Potency,[1],inactive
Cc1cc(-c2ccc(N=Nc3cc(S(=O)(=O)O)c4ccccc4c3N)c(C)c2)ccc1N=Nc1cc(S(=O)(=O)O)c2ccccc2c1N,Potency,[1],inactive
Nc1ccc2c(c1)C(=O)c1ccccc1C2=O,Potency,[1],inactive
Cc1cc(C)c2nc(-c3ccco3)cc(C(=O)O)c2c1,outcome,[7],inactive
same,outcome,[8],inactive
same,Potency,[9],12.6 µM (active)
same,Potency,[10],inactive
Cc1ccc(S(N)(=O)=O)cc1,Potency,[2],inactive
Cc1ccc(-c2nc(SCC(=O)Nc3ccccc3OC(F)F)c3c(C)c(C(=O)O)sc3n2)cc1,outcome,[7],inactive
same,outcome,[8],inactive
same,Potency,[9],7.94 µM (active)
same,Potency,[10],11.2 µM (active)
N/C(=N\OC(=O)Nc1ccccc1)c1ccno1,outcome,[7],inactive
same,outcome,[8],inactive
same,Potency,[9],inactive
same,Potency,[10],inactive
Cc1ccc(Cc2cnc(N)s2)o1,outcome,[7],inactive
same,outcome,[8],inactive
same,Potency,[9],inactive
S=C(NC1CCCCC1)NC1CCCCC1,Potency,[1],inactive
O=C(O)/C=C/c1ccc(/C=C/C(=O)O)cc1,activation,[5],-7.2%
CC(=O)OC(C(=O)c1ccccc1)c1ccccc1 (centres undefined),activation,[5],-5.55%
same,Potency,[2],inactive
C=CCn1c(=S)[nH]c2scc(-c3ccco3)c2c1=O,outcome,[7],inactive
same,outcome,[8],inactive
same,Potency,[10],inactive
CCCCCCCCOc1ccc(C(=O)O)cc1,Potency,[2],66.8 µM (active)
O=C(OCC1CO1)C1CCCCC1C(=O)OCC1CO1 (centres undefined),Potency,[2],66.8 µM (active)
c1ccc(SCCSc2ccccc2)cc1,activation,[5],12.3%
same,Potency,[2],inactive
CN(C)c1ccc(C(=N)c2ccc(N(C)C)cc2)cc1,Potency,[1],inactive
same,Potency,[2],66.8 µM (active)
Nc1ccc(N)c(Cl)c1,Potency,[1],inactive
C=CC(=O)OCCCCCCOC(=O)C=C,Potency,[1],inactive
same,activation,[5],1.98%
CC(C)(C)C(=O)OCc1nc(-c2ccc(O)c(O)c2)cs1,Potency,[10],inactive
N#Cc1ccccc1CN1C(=O)S/C(=C/c2cccn2-c2cccc(C(=O)O)c2)C1=O,Potency,[10],inactive
